Among all 340,000 compounds or so, about 1,000 (0.29%) were called active. The list is a sample of the results. Entries with a potency or affinity are not part of this list. A number with no mark means an inactive call. Cut-off read from the data, not from the text of the source: inconclusive = inhibition above about 27% without an active follow-up result; inactive = below that.
assay: NS1A inhibition, H1N1 influenza, cell based functional assay (AID 504329); conditions: percent inhibition, at 12.5 µM, stronger effect = higher value

In order of falling inhibition:
1. C#CCOCCOCCOCCNc1nc(N2CCN(C(=O)CCCCCCCCCCNC(=O)[C@H]([C@@H](C)CC)n3cc(CCCCCN)nn3)CC2)nc(N2CCN(C(=O)CCCCCCCCCCNC(=O)[C@H](CO)n3cc(CCCCCN)nn3)CC2)n1  22.1%
2. C/C(=N/NC(=O)c1ccccn1)c1ccncc1  19.9%
3. Cc1nc2ccc(C(=O)N/N=C/c3cc([N+](=O)[O-])ccc3O)cc2[nH]1  19%
4. CCCn1nc([N+](=O)[O-])c(C(C#N)c2nc3ccccc3o2)c(Cl)c1=O (stereo unspecified)  17.6%
5. Cc1ccc(CNc2cc(C(=O)O)ccc2C)s1  14.2%
6. Oc1ccc(/C=N/Nc2ccc(C(F)(F)F)cn2)cc1  13.7%
7. O=C(COC(=O)c1ccccn1)c1ccc(Br)cc1  13.3%
8. Cc1sc2ncnc(N/N=C/c3ccccc3O)c2c1C  12.5%
9. Cc1ncc(CO)c(/C=N/NC(=S)Nc2ccc(C(C)C)cc2)c1O  11.8%
10. O=C(O)C(c1ccccc1)N1C(=O)/C(=C\c2ccc(O)c(O)c2)SC1=S (stereo unspecified)  10.8%
11. C/C(=N/NC(=O)c1ccccn1)c1c[nH]c2ccccc12  9.32%
12. O=C(N/N=C(\c1ccccc1)c1ccccn1)c1ccccc1Cl  7.83%
13. Cn1nc([N+](=O)[O-])c(C(C#N)c2ccccn2)c(Cl)c1=O (stereo unspecified)  7.2%
14. O=C1NC2NC(=O)N(C(Cc3ccccc3)C(=O)O)C2N1 (stereo unspecified)  7.19%
15. COc1ccccc1N(C(=O)c1ccco1)C(C(=O)NC1CCCCC1)c1cc(OC)c(OC)c(OC)c1 (stereo unspecified)  7.04%
16. COCCn1c(-c2ccc(SC)cc2)nc2c1c(=O)[nH]c(=O)n2CC(C)C  6.85%
17. COc1cnc(-c2ccccn2)nc1Sc1ccc(F)cc1  6.63%
18. O=[N+]([O-])c1ccc(NN=Cc2cc(Br)ccc2O)nc1  6.5%
19. COc1ccc(-c2oc(=O)c3cc(OC)c(OC)cc3c2C#CCCCO)cc1  6.01%
20. CN(C(=O)Oc1ccc([N+](=O)[O-])cc1)c1ccccc1  5.58%
21. NC(=O)COC(=O)/C=C/c1ccc(S(=O)(=O)N2CCCCCC2)cc1  5.4%
22. CC(C)=C1C2CCC1C1C(=O)N(NC(=O)COc3ccc(C(C)(C)C)cc3)C(=O)C21 (stereo unspecified)  4.52%
23. O=C(NCc1ccccc1F)C1CCCN1S(=O)(=O)c1ccc(F)cc1 (stereo unspecified)  4.5%
24. COCCn1c(=O)[nH]c2cc(C(=O)N3CCN(c4cccc(C(F)(F)F)c4)CC3)ccc2c1=O  4.36%
25. O=S1(=O)N=C(N/N=C/c2cccs2)c2ccccc21  3.71%
26. Cn1nc([N+](=O)[O-])c(C(C#N)c2nc3ccccc3n2C)c(Cl)c1=O (stereo unspecified)  3.66%
27. O=[N+]([O-])c1cc(Cl)cc(/C=N/Nc2nc3ccccc3s2)c1O  3.56%
28. C/C(=N/NC(=O)c1ccncc1)c1c[nH]c2ccccc12  3.5%
29. Clc1ccccc1N=Nc1ccccn1  2.66%
30. Cn1c(C(=O)NCCCN2CCN(c3ccccc3F)CC2)cc2c(=O)n(C)c3ccccc3c21  2.56%
31. Cc1ncc(CO)c(/C=N/NC(=S)Nc2ccc(Cl)c(Cl)c2)c1O  2.53%
32. COc1ccccc1N/N=C/c1c(CO)cnc(C)c1O  2.27%
33. COc1ccc(C(=O)COC(=O)c2ccccn2)cc1OC  2.06%
34. c1ccc2nc3[nH]cnc3nc2c1  1.88%
35. NC(=O)C1CCCc2c1n(Cc1ccccc1)c1ccccc21 (stereo unspecified)  1.35%
36. Cc1sc2ncnc(Nc3ccccc3)c2c1C  1.18%
37. CCCCOc1c(Br)cc(CNCCCN2CCOCC2)cc1OC  1.13%
38. O=[N+]([O-])c1ccc(/C=N/NC2=NS(=O)(=O)c3ccccc32)cc1  1.07%
39. CCn1nc([N+](=O)[O-])c(C(C#N)c2nc3ccccc3n2C)c(Cl)c1=O (stereo unspecified)  0.82%
40. Nc1cc(N)nc(SCC(=O)NCc2ccco2)n1  0.81%
41. O=C1CC(=C(c2ccccc2)c2ccccc2)C(=O)N1CCCCN1CCN(c2ccccc2)CC1  0.53%
42. C/C(=N\NC(=O)CN1CCN(Cc2ccccc2)CC1)c1cccs1  0.29%
43. O=[N+]([O-])c1cccc(/C=N/Nc2ccccn2)c1  0.08%
44. O=C(CSc1nnnn1-c1ccc2c(c1)OCO2)NCc1ccccc1  0.06%
45. O=C(NCCc1ccc2c(c1)OCCO2)c1ccc([N+](=O)[O-])cc1Cl  -0.08%
46. Cc1ccc(C)c(OC(C)C(=O)Nc2nccs2)c1 (stereo unspecified)  -0.26%
47. Cc1cc(OCC(=O)NCc2ccncc2)c2c3c(c(=O)oc2c1)CCCC3  -0.56%
48. COc1cc(/C=C/C(=O)Nc2cccc(S(=O)(=O)N3CCOCC3)c2)ccc1OCC#N  -0.73%
49. COc1ccc(NC(=O)CC2(CC(=O)N3CCOCC3)CCCC2)cc1Cl  -1.17%
50. N#Cc1ccccc1S(=O)(=O)N1CCN(CC(=O)Nc2ccccc2C(=O)NC2CC2)CC1  -1.3%
51. O=[N+]([O-])c1ccc(Cl)cc1C=NNc1ccccn1  -1.7%
52. CC(C)(C)NC(=O)C(c1ccccc1F)N(Cc1ccco1)C(=O)c1csnn1 (stereo unspecified)  -1.84%
53. Cc1ccccc1/C=N/Nc1nc2ccccc2[nH]1  -2.18%
54. Cc1nc(C(F)(F)F)c(C(=O)NC(=O)Nc2ccccc2)s1  -2.55%
55. CC1CC(C)CN(S(=O)(=O)c2ccc(C(=O)Nc3nnc(C4CC4)o3)cc2)C1 (stereo unspecified)  -2.79%
56. C(=N\Nc1nc2ccccc2[nH]1)/c1ccc2ncccc2c1  -2.83%
57. COc1ccccc1Oc1ncnc2c1cnn2-c1ccccc1  -2.97%
58. Cc1ncc(CO)c(/C=N/Nc2cccc(Cl)n2)c1O  -2.98%
59. CN(c1ccc(OCC(=O)OCC(=O)Nc2ccc(OC(F)F)cc2)cc1)S(=O)(=O)c1cccs1  -3.07%
60. Cc1cc(C)cc(NC(=O)C(OC(=O)c2sccc2C)c2ccccc2)c1 (stereo unspecified)  -3.16%
61. O=[N+]([O-])c1ccc(/C=N/Nc2ccccn2)cc1  -3.42%
62. COc1ccc([N+](=O)[O-])cc1/C=N/Nc1nn[nH]n1  -3.63%
63. Fc1ccc(-c2csc(-c3ccccn3)n2)cc1F  -3.95%
64. Oc1ccccc1/C=N/Nc1nn[nH]n1  -4.08%
65. Cc1nc(C(F)(F)F)c(C(=O)N/N=C(\N)c2cccnc2)s1  -4.6%
66. O=[N+]([O-])c1cccc(/C=N/NC2=NS(=O)(=O)c3ccccc32)c1  -4.67%
67. CN(C(=O)CN1C(=O)c2cc(Cl)c(Cl)cc2C1=O)C1CCS(=O)(=O)C1 (stereo unspecified)  -4.84%
68. O=C(CNC(=O)c1ccccc1F)OCCCOC(=O)CNC(=O)c1ccccc1F  -5.51%
69. Cc1ccc(-c2nnn(CCOc3cccc(Br)c3)n2)cc1  -6.07%
70. C[C@H]1CCC[C@]2(O[C@H](CCO)C[C@@H](O)[C@@H]2O)O1  -6.34%
71. COc1ccc(S(=O)(=O)N2CCCC2C(=O)NCc2ccccc2Cl)cc1 (stereo unspecified)  -6.48%
72. CC1(C)CC(=O)C2=C(C1)OC(=O)CC2c1cccs1 (stereo unspecified)  -6.75%
73. C/C(=N\Nc1ncc(Cl)cc1Cl)c1ccc(C#N)cc1  -7.31%
74. COc1cccc2cc(CC(=O)c3ccccc3)c(=O)oc12  -8.03%
75. CCN(CC)S(=O)(=O)c1ccc(Cl)c(NC(=O)COC(=O)c2c(C)noc2C)c1  -8.29%
76. Cc1ccc(S(=O)(=O)N[C@H](C(=O)OCC(=O)NC(=O)Nc2ccc3c(c2)OCCO3)C(C)C)cc1  -8.36%
77. COc1ccc(CCNC(=O)CCCCCN2C(=O)c3ccccc3C2=O)cc1OC  -8.38%
78. Cc1ccc(C(=O)N2CCN(c3ccccc3Cl)CC2)cc1[N+](=O)[O-]  -8.39%
79. O=C(COC(=O)c1ccc2ncsc2c1)NC(=O)c1ccccc1  -8.75%
80. COc1ccc2nc(SC(C)C(=O)NCC(=O)Nc3ccc(F)c(F)c3F)[nH]c2c1 (stereo unspecified)  -9.36%
81. COc1cc(/C=N/Nc2ccc(C(F)(F)F)cn2)cc(OC)c1O  -10.9%
82. CC(=O)Nc1ccc(NC(=O)C(C)OC(=O)C(C)SCC(=O)Nc2ccc(C)cc2)cc1 (stereo unspecified)  -10.9%
83. N#CC(c1ccccc1)c1cnccn1 (stereo unspecified)  -11%
84. CCOC(=O)N1CCc2c(sc(NC(=O)C3COc4ccccc4O3)c2C(N)=O)C1 (stereo unspecified)  -11.4%
85. C/C(=N\Nc1ccc(Cl)c(C(=O)O)c1)c1ccccn1  -11.6%
86. COc1ccc(O)c(/C=N/Nc2nc3ccccc3[nH]2)c1  -13.2%
87. O=[N+]([O-])c1ccc(O)c(/C=N/Nc2ccccc2Cl)c1  -14.4%
88. C#CCOCCOCCOCCNc1nc(N2CCN(C(=O)CCCCCCCCCCNC(=O)[C@H]([C@@H](C)CC)n3cc(CCCCN=C(N)N)nn3)CC2)nc(N2CCN(C(=O)CCCCCCCCCCNC(=O)[C@H](CO)n3cc(CCCSC)nn3)CC2)n1  -16.7%
89. Cc1ccc2ccc3cccc4ccc1c2c34  -18.9%
90. C/C(=N\Nc1ccc(Cl)cc1)c1ccccn1  -19.3%
91. O=S1(=O)N=C(N/N=C/c2ccco2)c2ccccc21  -20%
